The panel holds about 83,000 compounds, 20% with a hit somewhere; the sample as a whole holds those more often.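 48-hour exposure, single concentration, 96-well plates; percent growth endpoint where 0 means no net growth. Active: below 10.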 Activity calls are given as the source filed them.
How the values were obtained:
Assay in all cases: NCI-60 one-dose screen, 48 h (100 = growth as untreated, 0 = no growth, -100 = all killed)
Conditions in all cases: 10 µM unless noted
HCT-15 colon = tested on: HCT-15 colon
HT29 colon = tested on: HT29 colon
SNB-75 CNS = tested on: SNB-75 CNS
SNB-19 CNS = tested on: SNB-19 CNS
U251 CNS = tested on: U251 CNS
PC-3 prostate = tested on: PC-3 prostate
SK-MEL-5 melanoma = tested on: SK-MEL-5 melanoma
UACC-62 melanoma = tested on: UACC-62 melanoma
LOX IMVI melanoma = tested on: LOX IMVI melanoma
SK-MEL-28 melanoma = tested on: SK-MEL-28 melanoma

Measured: growth

O=C(NCCCCCCNC(=O)c1c2c(nc3ccccc13)-c1cccnc1SC2)c1c2c(nc3ccccc13)-c1cccnc1SC2
inactive: HCT-15 colon 74.8% | HT29 colon 53.7% | SNB-75 CNS 62.9% | SNB-19 CNS 66.5% | U251 CNS 77.6% | PC-3 prostate 81% | SK-MEL-5 melanoma 84.3% | UACC-62 melanoma 12.2% | LOX IMVI melanoma 78.6% | SK-MEL-28 melanoma 27.7%

COc1ccccc1/C=C/C=N/NC1=NC2C(S1)N(C)C(=O)N2c1ccccc1 (stereo not given)
inactive: HCT-15 colon 12.1% | HT29 colon 15.9% | SNB-75 CNS 18.3% | SNB-19 CNS 22.7% | U251 CNS 23.5% | PC-3 prostate 26.9% | UACC-62 melanoma 33% | SK-MEL-28 melanoma 60.3%
active: SK-MEL-5 melanoma -12.6% | LOX IMVI melanoma -0.484%

CC1(C)CC[C@]2(C(=O)O)CC[C@]3(C)C(=CCC4[C@@]5(C)C[C@@H](O)[C@@H]6OC(c7cccc([N+](=O)[O-])c7)OC[C@@]6(C)C5CC[C@]43C)C2C1 (stereo not given in full)
inactive: HCT-15 colon 37.6% | HT29 colon 59% | SNB-75 CNS 84.4% | SNB-19 CNS 61.9% | U251 CNS 41.5% | PC-3 prostate 65% | SK-MEL-5 melanoma 64.5% | UACC-62 melanoma 69.2% | LOX IMVI melanoma 42.7% | SK-MEL-28 melanoma 87.4%

COc1cc(/C=C/C(=O)c2ccc(NC(=O)COc3cccc4cccnc34)cc2)cc(OC)c1OC
inactive: HCT-15 colon 50.3% | HT29 colon 81.2% | SNB-75 CNS 82.4% | SNB-19 CNS 73.7% | U251 CNS 83.8% | PC-3 prostate 84.6% | SK-MEL-5 melanoma 73.2% | UACC-62 melanoma 70.1% | LOX IMVI melanoma 42.5% | SK-MEL-28 melanoma 95.2%

Nc1n[nH]c2cccc(C#Cc3cccc(NC(=O)c4cccc(OC(F)(F)F)c4)c3)c12
inactive: HCT-15 colon 41.3% | HT29 colon 36.1% | SNB-75 CNS 47.7% | SNB-19 CNS 81.3% | U251 CNS 59.3% | PC-3 prostate 68.3% | SK-MEL-5 melanoma 80.9% | UACC-62 melanoma 30.1% | LOX IMVI melanoma 16.9% | SK-MEL-28 melanoma 30.3%

O=C1c2c(O)cc(O)cc2O[C@@H](c2ccc(O)cc2)[C@@H]1c1c(O)cc(O)c2c(=O)cc(-c3ccc(O)c(O)c3)oc12
inactive: HCT-15 colon 101% | HT29 colon 101% | SNB-75 CNS 82.6% | SNB-19 CNS 112% | U251 CNS 110% | PC-3 prostate 96.1% | SK-MEL-5 melanoma 99.6% | UACC-62 melanoma 89.5% | LOX IMVI melanoma 88.9% | SK-MEL-28 melanoma 99.1%

N#Cc1ccc(S(=O)(=O)Nc2ccc(-c3cnc(N)[nH]3)cc2)cc1
inactive: HCT-15 colon 96.7% | HT29 colon 98.5% | SNB-75 CNS 106% | SNB-19 CNS 94.1% | U251 CNS 98.3% | PC-3 prostate 99% | SK-MEL-5 melanoma 100% | UACC-62 melanoma 92.4% | LOX IMVI melanoma 97.9% | SK-MEL-28 melanoma 97.1%

CS(=O)c1nccc(-c2c(-c3ccc(F)c(OCc4ccc(F)cc4)c3)nc3sccn23)n1 (stereo not given)
active: PC-3 prostate -10.7%
inactive: HCT-15 colon 59.4% | HT29 colon 27.9% | SNB-75 CNS 94.4% | SNB-19 CNS 68.7% | U251 CNS 96% | SK-MEL-5 melanoma 100% | UACC-62 melanoma 85.6% | LOX IMVI melanoma 78.6% | SK-MEL-28 melanoma 41.1%

C(=C(\C1=NCCN1)n1cnc2ccccc21)/c1cccc2ccccc12
inactive: HCT-15 colon 88.2% | HT29 colon 95% | SNB-75 CNS 78.2% | SNB-19 CNS 88.8% | U251 CNS 94.6% | PC-3 prostate 78.6% | SK-MEL-5 melanoma 87.3% | UACC-62 melanoma 88.1% | LOX IMVI melanoma 83.8% | SK-MEL-28 melanoma 93.8%

CC(=O)NC(C)(C)C(=O)N1CCC[C@H]1C(=O)NC(C)(C)C(=O)N[C@@H](C)C(=O)NC(C)(C)C(=O)N[C@@H](C)C(=O)N[C@@H](CCC(N)=O)C(=O)NC(C)(C)C(=O)N[C@H](C(=O)NC(C)(C)C(=O)NCC(=O)N[C@@H](CC(C)C)C(=O)NC(C)(C)C(=O)N1CCC[C@H]1C(=O)N[C@H](C(=O)NC(C)(C)C(=O)NC(C)(C)C(=O)N[C@@H](CCC(N)=O)C(=O)N[C@@H](CCC(N)=O)C(=O)N[C@H](CO)Cc1ccccc1)C(C)C)C(C)C
inactive: HCT-15 colon 101% [4.25 µM] | HT29 colon 71% [4.25 µM] | SNB-75 CNS 33.4% [4.25 µM] | SNB-19 CNS 52.5% [4.25 µM] | U251 CNS 62.3% [4.25 µM] | PC-3 prostate 28.3% [4.25 µM] | SK-MEL-5 melanoma 38.2% [4.25 µM] | UACC-62 melanoma 95.8% [4.25 µM] | LOX IMVI melanoma 84.3% [4.25 µM] | SK-MEL-28 melanoma 65.3% [4.25 µM]

CS(=O)(=O)c1ccc(-c2nn(-c3ccccc3)cc2/C=C/C(=O)c2ccc(Br)cc2)cc1
inactive: HCT-15 colon 64% | HT29 colon 97.8% | SNB-75 CNS 107% | SNB-19 CNS 85.6% | U251 CNS 86.1% | PC-3 prostate 89.1% | SK-MEL-5 melanoma 92.4% | UACC-62 melanoma 78.9% | LOX IMVI melanoma 67.5% | SK-MEL-28 melanoma 102%

CNC(=O)c1cc(N2CCc3cc(NC(=O)Nc4ccc(Cl)c(Cl)c4)ccc32)ccn1
inactive: HCT-15 colon 63% | HT29 colon 82.1% | SNB-75 CNS 87.9% | SNB-19 CNS 81.4% | U251 CNS 70% | PC-3 prostate 65.2% | SK-MEL-5 melanoma 74.5% | UACC-62 melanoma 78.9% | LOX IMVI melanoma 86.9% | SK-MEL-28 melanoma 86.5%

COc1cc(CNC(=O)Cc2ccccc2[N+](=O)[O-])ccc1OCC(=O)NO
inactive: HCT-15 colon 105% | HT29 colon 110% | SNB-75 CNS 95.6% | SNB-19 CNS 98.7% | U251 CNS 106% | PC-3 prostate 95.9% | SK-MEL-5 melanoma 103% | UACC-62 melanoma 92.7% | LOX IMVI melanoma 100% | SK-MEL-28 melanoma 109%

Cc1cc2nc(C(Cl)Cl)nc(-c3ccco3)n2n1
inactive: HCT-15 colon 72% | HT29 colon 37.2% | SNB-75 CNS 94.5% | SNB-19 CNS 62.8% | U251 CNS 53.8% | PC-3 prostate 73% | SK-MEL-5 melanoma 97.8% | UACC-62 melanoma 78.2% | LOX IMVI melanoma 93.4% | SK-MEL-28 melanoma 87.6%

CCOC(=O)Nc1cccc(-n2cnc3cc(-c4ccc(O)cc4)ccc32)c1
active: HCT-15 colon 9.71% | HT29 colon 5.49% | SNB-75 CNS 3.54% | SK-MEL-5 melanoma 9.15%
inactive: SNB-19 CNS 27.1% | U251 CNS 19.1% | PC-3 prostate 29.9% | UACC-62 melanoma 35.8% | LOX IMVI melanoma 41.2% | SK-MEL-28 melanoma 63.8%

C#C[C@]1(O)CC[C@H]2[C@@H]3CC=C4c5sc(-c6ccccn6)nc5CC[C@]4(C)[C@H]3CC[C@@]21C
inactive: HCT-15 colon 68.9% | HT29 colon 68.2% | SNB-75 CNS 37.4% | SNB-19 CNS 72.4% | U251 CNS 51.1% | PC-3 prostate 51.9% | SK-MEL-5 melanoma 91% | UACC-62 melanoma 67.6% | LOX IMVI melanoma 62.9% | SK-MEL-28 melanoma 44.3%

O=S(=O)(Nc1cc(Cl)cc(Cl)c1)c1ccc(-c2cnc(C3CC3)o2)cc1
active: SNB-75 CNS -1.98%
inactive: HCT-15 colon 30.9% | HT29 colon 12.1% | SNB-19 CNS 42.9% | U251 CNS 37.4% | PC-3 prostate 27% | SK-MEL-5 melanoma 36.9% | UACC-62 melanoma 39.1% | LOX IMVI melanoma 44.8% | SK-MEL-28 melanoma 69.9%

C/C(=C(/c1ccc(O)cc1)c1ccc(OCCN2CCCC2)cc1)c1ccc(Cl)cc1
inactive: SNB-75 CNS 62.5% | SNB-19 CNS 49.1% | U251 CNS 20.3% | PC-3 prostate 46.9% | SK-MEL-5 melanoma 54.3%
active: HCT-15 colon -19.1% | HT29 colon -52.3% | UACC-62 melanoma -17.7% | LOX IMVI melanoma -19.2% | SK-MEL-28 melanoma -70%

Cn1c(SC(C(=O)Nc2ccc(F)cc2)c2ccccc2)nc2ccccc2c1=O (stereo not given)
inactive: HCT-15 colon 102% | HT29 colon 107% | SNB-75 CNS 91.3% | SNB-19 CNS 98.9% | U251 CNS 103% | PC-3 prostate 95.8% | SK-MEL-5 melanoma 104% | UACC-62 melanoma 95.2% | LOX IMVI melanoma 102% | SK-MEL-28 melanoma 114%

CCN(CC)c1ccc2cc(C(=O)NCCOCCOCCOCCn3cc(CCC(=O)Nc4ccc(C(=O)c5ccc(NC(=O)OC(C)(C)C)cc5)cc4)nn3)c(=O)oc2c1
active: SK-MEL-5 melanoma -17.2%
inactive: HCT-15 colon 72.7% | HT29 colon 77.9% | SNB-75 CNS 94.6% | SNB-19 CNS 75.7% | U251 CNS 69.8% | PC-3 prostate 39.4% | UACC-62 melanoma 32.1% | LOX IMVI melanoma 26.7% | SK-MEL-28 melanoma 82.6%

CCOC(=O)c1c(NC(=O)c2ccc(F)cc2F)sc2c1CCC(=O)C2
inactive: HCT-15 colon 80.6% | HT29 colon 103% | SNB-75 CNS 94.3% | SNB-19 CNS 67.2% | U251 CNS 53.5% | PC-3 prostate 93.7% | SK-MEL-5 melanoma 98.5% | UACC-62 melanoma 83.4% | LOX IMVI melanoma 80.7% | SK-MEL-28 melanoma 112%

COc1cc2c3c(n(CCCNC4CCCC4)c(=O)c2cc1OC)-c1cc2c(cc1C3=O)OCO2
active: HCT-15 colon -68.6% | HT29 colon -55.1% | U251 CNS -87.9% | PC-3 prostate -84.7% | LOX IMVI melanoma -82.3%
inactive: SNB-75 CNS 84.9% | SNB-19 CNS 46.2% | SK-MEL-5 melanoma 95% | UACC-62 melanoma 74% | SK-MEL-28 melanoma 95.8%

Source: PubChem BioAssay (NCI)
